This is a sample that favours compounds with a hit; in the whole collection about 3.8% have one here.
ERa SRC1 inh = blocks coactivator binding to human estrogen receptor alpha; inhibition, % at 25.6 µM; P03372; TR-FRET ER-alpha LBD / SRC-1 peptide, estradiol-bound; 86,000 compounds, 1.7% hits; AID 629; in the data active = inhibition above about 50%;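 also: 0% = receptor plus peptide control and 100% = peptide only without receptor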
ERb coact inh = ER-beta (human) coactivator binding inhibition; Q92731; TR-FRET ER-beta LBD / SRC1-Cy5 peptide binding; receptor agonist-loaded with 1 µM estradiol; inhibition, % at 25.6 µM; 86,000 compounds, 1.3% hits; AID 633;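 active = compounds whose percent inhibition of the receptor-coactivator binding signal exceeds about 50% in the single-dose screen, limit read from the data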;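 also: 0% = receptor plus peptide wells without compound and 100% = peptide-only wells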
ERa SRC1 pot = ER-alpha (human) coactivator binding potentiation; P03372; TR-FRET ERalpha-LBD/SRC-Cy5 coactivator binding, 2 h; 100 = basal binding, no effect; coactivator binding (% of control), % at 25.6 µM; 86,000 compounds, 1.3% hits; AID 639; in the data active = activity above about 200%;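 also: binding measured in presence of low estradiol as agonist stimulus; 0% = peptide alone without receptor and 100% = receptor with peptide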
MT1-MMP txn act = activates MT1-MMP transcription; HT1080 MT1-MMP promoter luciferase reporter, luminescence, overnight; stronger effect = higher value; activation factor at 10 µM; 86,000 compounds, 0.16% hits; AID 750;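 active = activation factor of at least 2 for MT1-MMP transcription at 10 µM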
DAT uptake mod = human DAT dopamine uptake with cocaine, either direction. Q01959. LLC-PK1 hDAT cells, [14C]-dopamine uptake with cocaine IC80; actives deviate in either direction. B-score at 10 µM. 110,000 compounds, 1.3% hits. AID 449768;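 active = Z score or B-score, a plate-position-corrected score, falls beyond the plate's 99.7% confidence bounds, in either direction; inactive = both scores lie inside the 99.7% bounds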;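 also: scored against the spread of the other compound wells on the same plate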
Target sequence (Q01959 whole entry, looked up): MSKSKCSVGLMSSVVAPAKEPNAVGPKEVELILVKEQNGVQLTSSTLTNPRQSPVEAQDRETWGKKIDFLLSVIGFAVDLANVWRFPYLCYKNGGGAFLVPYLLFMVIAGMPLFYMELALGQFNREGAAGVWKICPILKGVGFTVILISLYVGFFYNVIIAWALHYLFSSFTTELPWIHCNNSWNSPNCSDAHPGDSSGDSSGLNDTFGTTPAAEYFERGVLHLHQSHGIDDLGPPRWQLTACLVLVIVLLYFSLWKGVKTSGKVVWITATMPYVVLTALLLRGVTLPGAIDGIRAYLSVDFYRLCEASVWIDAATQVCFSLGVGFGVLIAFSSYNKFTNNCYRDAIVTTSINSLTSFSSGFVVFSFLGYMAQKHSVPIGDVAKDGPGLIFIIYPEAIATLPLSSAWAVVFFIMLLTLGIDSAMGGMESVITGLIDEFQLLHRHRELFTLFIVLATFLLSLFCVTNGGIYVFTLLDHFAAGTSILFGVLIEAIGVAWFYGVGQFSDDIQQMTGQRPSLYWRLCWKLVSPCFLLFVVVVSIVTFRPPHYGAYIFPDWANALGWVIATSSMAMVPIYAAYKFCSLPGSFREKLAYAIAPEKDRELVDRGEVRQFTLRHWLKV
The depositor's hits bear a star; . = no result given; + = active, no number; ! = a repeat was not active; [ ] = remark or other dose.

SMILES | ERa SRC1 inh | ERb coact inh | ERa SRC1 pot | MT1-MMP txn act | DAT uptake mod
CCCC(=O)NC1C2CC3CC(C2)CC1C3 (stereo not drawn) | 83*[fluorescence artefact?] | 2 | 99 | 1.1 | -0.057
Cc1ccc(/C=C/c2ccc(=O)n(Cc3ccccc3Cl)n2)cc1 | 1 | 0 | 79 | 1.2 | 0.39
CCCc1cc2c(=O)c(-c3ccccn3)c(C)oc2cc1O | 12 | 17 | 87 | 1.2 | 2
Cc1ccc2cc(CN(CCN3CCOCC3)Cc3nnnn3Cc3ccco3)c(=O)[nH]c2c1C | -7 | -4 | 121 | 1.1 | 1
NC(=O)c1sc2nc3c(c(-c4cccs4)c2c1N)CCCC3 | . | . | . | 1.1 | .
CCCN1CCCc2cc(CN)ccc21 | 41 | 54*[fluorescence artefact?] | 59 | 0.8 | -2.4*
COc1ccc(C2c3c(oc4c(C)cc(C)cc4c3=O)C(=O)N2Cc2cccnc2)cc1OC (stereo not drawn) | -6 | -2 | 110 | 0.9 | .
O=C(c1ccc(Br)o1)N1CCN=C1SCc1cccnc1 | -10 | -8 | 112 | 1 | 2.4*
O=C(c1ccc(Cl)c(S(=O)(=O)N2CCCCCC2)c1)N1CCN(c2ccccn2)CC1 | . | . | . | . | 2.7*
O=C(CSc1nc2ccc([N+](=O)[O-])cc2[nH]1)c1ccc2ccccc2c1 | . | . | . | . | 1.1
CC(=O)N1CC=CC1(C)C(=O)O (stereo not drawn) | . | . | . | 1 | -0.033
O=S(=O)(NCc1csc(-c2cccnc2)n1)c1ccc(Cl)s1 | 65* | 54* | 40 | . | -0.075
NC(=O)COc1ccc(C2c3c(oc4ccccc4c3=O)C(=O)N2CC2CCCO2)cc1 (stereo not drawn) | 70* | 70* | 61 | 1.1 | -0.57
Nc1nc(SCC(=O)NCCC(c2ccccc2)c2ccccc2)n[nH]1 | -7 | -10 | 102 | 1.1 | 0.088
CCOC(=O)N1CCN(c2c(NCCCOC(C)C)c(=O)c2=O)CC1 | 0 | -13 | 213* | 1.1 | -2
CC(C)(O)C#Cc1ccc(C(=O)NCc2ccccc2)s1 | 1 | -3 | 109 | 1.4 | 0.024
O=C(c1ccccc1)c1ccc(CN2C(=O)c3ccccc3C2=O)o1 | -2 | -5 | 96 | 1.1 | 3.4*
CC(C)C[C@H](NC(=O)c1nc[nH]c1C(=O)N(C)Cc1ccccc1)C(=O)OCc1ccccc1 | . | . | . | . | -0.025
Cc1cc(SCC(=O)NC(=O)NCc2ccco2)nc2c(C)cccc12 | 65* | 50 | 60 | 1.1 | 0.77
CCCCNS(=O)(=O)c1ccc2nc(SCC(=O)c3ccc(C#N)cc3)[nH]c2c1 | 7 | 7 | 279* | 1.2 | -0.39
CC(=O)OC1CC(C)(C)N(OC(=O)c2ccccc2)C(C)(C)C1 | -5 | -3 | 103 | 1.1 | 0.061
CC(=O)c1cccc(NC(=O)C2CCN(S(=O)(=O)c3ccccc3)CC2)c1 | 6 | -16 | 95 | 1.3 | 0.86
COC(=O)c1ccc(N2CCN(C)CC2)c(NC(=O)c2cc3ccccc3o2)c1 | -1 | -4 | 120 | 1.1 | 0.14
COc1ccc2[nH]c3c(NCCN(C(C)C)C(C)C)ncnc3c2c1 | -16 | -7 | 93 | 1.1 | 1.7
CCN(c1ccc(NC(=O)COC(=O)c2ccc(S(=O)(=O)N3CCCC3)cc2)cc1)C(C)C | . | . | . | . | -1.1
SMILES | ERa SRC1 inh | ERb coact inh | ERa SRC1 pot | MT1-MMP txn act | DAT uptake mod
Cc1ccc(C(=O)NCc2nnc(SCC(=O)Nc3sc4c(c3C#N)CCCC4)n2C)cc1 | 32 | 11 | 126 | 1.2 | 2.5
CC(C)=CCc1cc([C@@H]2CC(=O)c3ccc(O)c(CC=C(C)C)c3O2)ccc1O | . | . | . | . | -0.061
COC(=O)c1cccc(NS(=O)(=O)c2cccs2)c1C | -4 | -8 | 110 | 1.1 | 1.7
N=c1c(S(=O)(=O)c2ccccc2)cc2c(=O)n3ccccc3nc2n1Cc1ccco1 | 76*[fluorescence artefact?] | 79*[fluorescence artefact?] | 49 | 1 | 1.1
N#C/C(=C(/O)COC(=O)CCCNC(=O)c1ccc(Cl)cc1)c1nc2ccccc2[nH]1 | 52*[fluorescence artefact?] | 40 | 66 | 1.1 | -0.68
Cc1ccc(S(=O)(=O)N/N=C/c2c(C)nn(-c3ccccc3)c2C)cc1 | . | . | . | . | 2.5*
Cc1cc(C)nc(SCc2nnc(SCC(=O)N3CCCc4ccccc43)o2)n1 | -13 | -7 | 119 | 1 | 3.3*
COc1ccc2c(c1)c(=O)oc1cc(O)ccc12 | . | . | . | . | 0.85
COC(=O)c1ccc(NC(=O)CN2C(=O)CSC2=O)cc1 | 1 | 8 | 319*[fluorescence artefact?] | 0.9 | 0.33
CCOC(=O)C1C(=O)NC(SCC(=O)OC)=C(C#N)C1c1ccccc1OCC (stereo not drawn) | 10 | 2 | 99 | 1 | 0.11
O=C(Nc1ccccc1N1CCOCC1)c1ccc([N+](=O)[O-])cc1 | . | . | . | . | 0.89
COc1ccc(-c2coc3cc(OC)cc(O)c3c2=O)cc1 | 7 | -6 | 61 | 1.7 | -2.4*
O=C(Nc1ccccc1)c1ccc(N2CCN(c3ccccn3)CC2)c(S(=O)(=O)N2CCOCC2)c1 | 27 | 27 | 340*[fluorescence artefact?] | 1 | -0.12
OC1c2ccccc2-c2nc3ccccc3cc21 (stereo not drawn) | . | . | . | 1 | .
O=c1cc(CSc2nnnn2-c2ccccc2)nc(Nc2ccc(F)cc2)[nH]1 | 53* | 32 | 373* | 1 | 0.27
CN(C)c1ccc(/C=C/c2cc[n+]([O-])cc2)cc1 | -16 | -12 | 103 | 1.7 | -1.6
Cn1cnnc1SCC(=O)Nc1ccc2nc(SCc3ccccc3)sc2c1 | -36 | 10 | 366*[fluorescence artefact?] | . | 1
C=CCn1c(O)c(C(CC)=NCc2cccnc2)c(=O)[nH]c1=O | -1 | 50* | 112 | 1.2 | 0.031
COc1ccccc1NC(=O)NCCCl | -10 | -4 | 101 | 1 | -2.4*
CCC(=O)Oc1c(-c2ccccc2)c2nc3ccccc3nc2c2ccccc12 | 39 | 47 | 221*[fluorescence artefact?] | 1.2 | .
COCCNC(C)C(=O)Nc1ccc(Br)cc1 (stereo not drawn) | -7 | -6 | 97 | 0.9 | -0.34
O=C(Nc1ccc(-c2nc3ccccc3o2)cc1)c1ccc(N2C(=O)C3C4C=CC(C4)C3C2=O)cc1 (stereo not drawn) | 14 | 8 | 115 | 1.1 | -1.4
COC(=O)c1cccc(NC(=O)c2cccnc2)c1 | -2 | -14 | 100 | 0.9 | -0.31
Cc1cc(C)c(NC(=O)Cn2cc3c(n2)CCCC3)c(C)c1 | 99*[fluorescence artefact?] | -10 | 115 | 1.1 | 0.015
Cc1nc(N)sc1N=Nc1ccc(Br)cc1 | -4 | -5 | 89 | 1.7 | -1.8
C=CCn1c(SCC(=O)NC2CCCCC2)nnc1C(C)NC(=O)c1cccs1 (stereo not drawn) | 83* | -5 | 129 | 1.2 | 0.97
O=C(N/N=C/C1C(c2ccccc2)C1(Cl)Cl)c1cccc(Br)c1 (stereo not drawn) | . | . | . | . | -1.1
CCOC(=O)CSc1nnc(N)s1 | -5 | -9 | 125 | 1 | -1.4
CCn1cc(C(=O)N=c2sc3ccccc3n2C)c(=O)c2ccc(C)nc21 | 25 | 7 | 250* | 0.9 | .
CC1(OC(=O)c2ccc(Cl)nc2)C(=O)C=C2C=C(c3ccc(C#N)cc3)OC=C2C1=O (stereo not drawn) | . | . | . | . | -0.013

Source: PubChem BioAssay
